Sampled rows, rich in hits. Any-hit rate of the full collection: about 0.57%.
BioA inh-1 – M. tuberculosis BioA enzyme inhibitors, primary screen, biochemical, plate reader, single point, HTS; purified M. tuberculosis BioA enzyme; hit rate 0.096% among 360,000; inhibition, % at 9.99 µM; AID 602481, 2012; in the data active = inhibition above about 40%
PrP 5UTR inh – inhibition of PrP 5' UTR reporter expression; cell-based PrP 5' UTR mRNA reporter, plate reader; inhibition, % (concentration not given with the values); hit rate 0.35% among 340,000; in the data active = inhibition above about 52%
Yp Topo-I inh – Yersinia pestis topoisomerase I inhibitors, primary screen, biochemical, cleavage product accumulation, plate reader, single point; activity, % at 10 µM; DNA topoisomerase I (Yersinia pestis CO92); Y. pestis Topo-I cleavage product accumulation; hit rate 0.064% among 360,000; in the data active = activity above about 50%, passing the limit was not always enough
TcdB GH inh – TcdB glycohydrolase inhibitors, primary screen, biochemical, single point, plate reader; hit rate 0.24% among 350,000; inhibition, % at 9.99 µM; TcdB glycohydrolase enzymatic assay; in the data active = inhibition above about 10%
BioA inh-2 – Mtb BioA enzyme inhibitors, dose response, biochemical, plate reader, cherry-pick samples, set 03. purified BioA enzyme. max activity, %. 310 tested, under 10 active. shares compounds with BioA inh-1. AID 651679, 2012;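 note: top concentration of the dilution series was 10 µM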
Target sequence (P9WQ81 whole entry, looked up): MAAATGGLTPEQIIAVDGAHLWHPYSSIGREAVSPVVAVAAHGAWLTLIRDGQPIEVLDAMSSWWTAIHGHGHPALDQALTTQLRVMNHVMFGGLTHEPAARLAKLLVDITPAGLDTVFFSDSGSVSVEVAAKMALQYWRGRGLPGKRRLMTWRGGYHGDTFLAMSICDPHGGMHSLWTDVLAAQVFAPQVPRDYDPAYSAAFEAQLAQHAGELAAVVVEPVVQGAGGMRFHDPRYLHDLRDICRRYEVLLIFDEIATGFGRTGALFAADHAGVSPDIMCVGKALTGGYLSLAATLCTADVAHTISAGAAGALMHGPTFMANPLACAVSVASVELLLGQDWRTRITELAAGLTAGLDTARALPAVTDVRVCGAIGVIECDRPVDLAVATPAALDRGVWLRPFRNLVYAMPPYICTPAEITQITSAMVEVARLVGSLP
HepG2 cytotox – cytotoxicity in HepG2 cells, dose response, cytotoxicity control, cell-based, plate reader, cherry-pick, two tests. shares compounds with BioA inh-1. max activity, %. 310 tested, under 10 active. AID 651898, 2012
3T3 cytotox 5 – cytotoxicity in NIH3T3 fibroblasts, dose response, cytotoxicity control, cell-based, plate reader, cherry-pick, two tests | shares compounds with BioA inh-1 | activity change, negative = cytotoxicity, % at 26 µM | 310 tested, under 10 active
Numbers stand for hits; – = inactive; · = no result given. Unless noted, the rule behind the calls is not given here.

SMILES	BioA inh-1	PrP 5UTR inh	Yp Topo-I inh	TcdB GH inh	BioA inh-2	HepG2 cytotox	3T3 cytotox 5
O=C(C[C@H]1C[C@H]2c3cc(NC(=O)c4cccnc4)ccc3O[C@H]2[C@H](CO)O1)NCc1ccccn1	40.4	·	·	–	–	–	–
O=C(Nc1ccc2c(c1)[C@H]1C[C@@H](CC(=O)N3CCc4ccccc4C3)O[C@H](CO)[C@H]1O2)c1cccnc1	55.0	·	·	–	–	–	–
O=C(Nc1cccnc1)c1cc2nc(C3CC3)cc(C(F)(F)F)n2n1	89.6	–	–	·	–	–	–
CC1=C(C#N)C(c2cccnc2)C2=C(CC(c3ccc(Cl)cc3)CC2=O)N1 (stereo unspecified)	62.7	–	–	·	–	–	–
O=C(Nc1ccc(F)c(Cl)c1)C1CCCN(c2cnccn2)C1 (stereo unspecified)	41.0	–	–	–	–	–	–
O=C(C[n+]1cc(-c2ccc(Cl)cc2)n2c1CCC2)N1c2ccccc2Sc2ccccc21	61.1	–	–	·	–	–	–
COC(=O)C1C(=O)C=C(Nc2ccc(F)cc2)CC1c1ccc(OC)cc1 (stereo unspecified)	75.4	–	–	·	–	–	–
O=C(C[C@@H]1C=C[C@H](NC(=O)Nc2ccccc2)[C@H](CO)O1)NCc1ccccn1	–	·	·	·	·	·	·
Cc1noc(C)c1S(=O)(=O)Nc1ccc2c(c1)CC(=O)N([C@H](C)CO)C[C@H](C)[C@@H](CN(C)Cc1ccc(C(=O)O)cc1)O2	·	·	·	–	·	·	·
Cc1ccc(-n2ncc3c2CC(C)(C)CC3NC(=O)CCc2cccnc2)cc1 (stereo unspecified)	44.7	–	–	–	–	–	–
CN1C(=O)c2cc(NC(=O)Cc3cccs3)ccc2OC[C@@H]2O[C@@H](CC(=O)NCc3ccc(-c4ccccc4)cc3)CC[C@H]21	–	·	·	·	·	·	·
O=C(Nc1cccc(F)c1)C1CCCN(c2cnccn2)C1 (stereo unspecified)	53.3	–	–	–	–	–	–
COc1ccc(C(C)NC(=O)Nc2ccc(C(C)=O)cc2)cc1OC (stereo unspecified)	43.0	–	–	–	–	–	–
CC(=O)Nc1ccc2nc(-c3cccnc3)[nH]c2c1	55.9	–	–	·	–	–	–
C[C@@H]1CN([C@H](C)CO)C(=O)c2cc(N(C)C)ccc2O[C@@H](C)CCCCO[C@@H]1CN(C)C(=O)Nc1cccc2ccccc12	–	·	·	–	·	·	·
CC(=O)c1sc(NCc2ccc(C)cc2)nc1C	–	–	–	–	·	·	·
Cc1cc(-c2ccc(Cl)cc2Cl)c(C#N)c(=O)[nH]1	–	–	–	–	·	·	·
CS(=O)(=O)N1Cc2cc(C(=O)NCC3CCCCC3)nc(-c3cccc(-c4cccnc4)c3)c2[C@@H]1CCO	·	·	·	–	·	·	·
COc1ccc(OC2C(=O)N(Cc3ccc(F)cc3)C2c2cc(OC)c(OC)c(OC)c2)cc1 (stereo unspecified)	·	–	–	·	·	·	·
O=C(Nc1ncc2c(n1)CC(c1ccco1)CC2=O)c1ccccc1 (stereo unspecified)	59.8	–	–	·	–	–	–
Cc1cnc(C(=O)NC2CC(C)(C)Cc3c2cnn3-c2cccc(F)c2)cn1 (stereo unspecified)	63.0	–	–	–	–	–	–
CCN(CC)c1ccc(/C=N/n2nnnc2N)c(O)c1	–	–	–	·	·	·	·
C[C@H](NC(=O)C[C@@H]1CC[C@H](NC(=O)Cc2ccccn2)[C@@H](CO)O1)c1ccccc1	–	·	·	–	·	·	·
O=C(CNc1cccc(Cl)c1)c1ccc(Cl)cc1	–	–	–	·	·	·	·
O=C(NCc1cccc(Cl)c1)c1ccc(-c2csnn2)cc1	–	–	–	–	·	·	·

Screening data: PubChem BioAssay, Broad Institute
